Data published in PubChem BioAssay (NCATS).
Inconclusive results are not listed. Active and inactive are the calls of the source. Calls come from the whole dose curve; as a rule, active = well fitted cell-killing curve with a large enough effect; inconclusive = small, poorly fitted or top-dose-only effect, or effect the other way; inactive = no such curve, though single readings can be large or run the other way.

Columns and labels:
[1] = Quantitative High-Throughput drug screen in 47 multiple myeloma cell lines against the NCATS MIPE library collection: L363_DSMZ cell viability assay (AID 1918984); note: nearly all actives have a fitted effect of over 40% in size
Outline: (§1)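 ATP-based luminescence (CellTiter-Glo, 5 min RT incubation) quantified surviving cells following two days' treatment with MIPE 4.0 agents at 37 °C, 5% CO2.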

[2] = Quantitative High-Throughput drug screen in 47 multiple myeloma cell lines against the NCATS MIPE library collection: KMS34_JCRB cell viability assay (AID 1918985); note: nearly all actives have a fitted effect of over 40% in size
Outline: as §1

[3] = Quantitative High-Throughput drug screen in 47 multiple myeloma cell lines against the NCATS MIPE library collection: OCIMY5_PLB cell viability assay (AID 1918988); note: nearly all actives have a fitted effect of over 65% in size
Outline: as §1

[4] = Quantitative High-Throughput drug screen in 47 multiple myeloma cell lines against the NCATS MIPE library collection: U266_ATCC cell viability assay (AID 1919864); note: nearly all actives have a fitted effect of over 35% in size
Outline: as §1

[5] = Quantitative High-Throughput drug screen in 47 multiple myeloma cell lines against the NCATS MIPE library collection: XG6_PLB cell viability assay (AID 1919865); note: nearly all actives have a fitted effect of over 40% in size
Outline: as §1

[6] = Quantitative High-Throughput drug screen in 47 multiple myeloma cell lines against the NCATS MIPE library collection: OCIMY7_PLB cell viability assay (AID 1918987); conditions: OCI-MY7 myeloma viability, CellTiter-Glo ATP, 48 h; viability (% of DMSO): at 45.8 µM (top of the series); note: nearly all actives have a fitted effect of over 65% in size
Outline: as §1

[7] = Quantitative High-Throughput drug screen in 47 multiple myeloma cell lines against the NCATS MIPE library collection: OPM1_PLB cell viability assay (AID 1918989); note: nearly all actives have a fitted effect of over 40% in size
Outline: as §1

[8] = Quantitative High-Throughput drug screen in 47 multiple myeloma cell lines against the NCATS MIPE library collection: SKMM1_PLB cell viability assay (AID 1919863); conditions: SKMM1 myeloma viability, CellTiter-Glo ATP, 48 h; viability: stronger effect = lower value; note: nearly all actives have a fitted effect of over 35% in size
Outline: as §1

[9] = Quantitative High-Throughput drug screen in 47 multiple myeloma cell lines against the NCATS MIPE library collection: XG1_PLB cell viability assay (AID 1919866); note: nearly all actives have a fitted effect of over 35% in size
Outline: as §1
Potency is the fitted concentration of half-maximal effect.

CCS(=O)(=O)N1CC(CC#N)(n2cc(-c3ncnc4[nH]ccc34)cn2)C1
inactive: Potency [1]
active: Potency [2] 6.62 µM | Potency [3] 7.43 µM | Potency [4] 23.5 µM | Potency [5] 2.09 µM

O=C(Nc1ccccc1Br)N[C@@H]1CCN(c2ccc(C(F)(F)F)cn2)C1
inactive: Potency [1] | Potency [2]
active: Potency [5] 23.5 µM

COC(=O)N[C@H](C(=O)N1CCC[C@@H]1c1ncc(-c2ccc(-c3ccc(-c4cnc([C@@H]5CCCN5C(=O)[C@@H](NC(=O)OC)C(C)C)[nH]4)cc3)cc2)[nH]1)C(C)C
active: Potency [1] 29.6 µM | Potency [6] 18.7 µM | Potency [5] 26.4 µM

CN1CCN(CCOc2cc(OC3CCOCC3)c3c(Nc4c(Cl)ccc5c4OCO5)ncnc3c2)CC1
active: Potency [1] 14.8 µM | Potency [6] 18.7 µM | Potency [3] 18.7 µM | Potency [7] 20.9 µM | Potency [5] 5.26 µM

OC[C@H]1O[C@@H](n2cnc3c2NC=NC[C@@H]3O)C[C@H]1O
inactive: Potency [1] | Potency [7] | viability [8] 110%
active: Potency [6] 23.5 µM

N#CC1(c2ccc(NC(=O)c3cccnc3NCc3ccncc3)cc2)CCCC1
active: Potency [5] 18.7 µM | Potency [9] 20.9 µM
inactive: Potency [1] | Potency [2] | Potency [4]

CN(C)Cc1ccc(-c2nc3cccc4c3n2CCNC4=O)cc1
active: Potency [1] 18.7 µM | Potency [6] 8.33 µM | Potency [3] 20.9 µM | Potency [5] 16.6 µM | Potency [9] 20.9 µM

COc1cc2ncnc(-n3nc(-c4ccccn4)nc3N)c2cc1OC
active: Potency [1] 0.662 µM | Potency [6] 1.66 µM | Potency [3] 5.26 µM | Potency [7] 11.8 µM | Potency [8] 0.662 µM | Potency [5] 1.05 µM | Potency [9] 5.9 µM

COC1CCC(N(C(=O)C2CCC(C)CC2)c2cc(C3=CCCCC3)sc2C(=O)O)CC1 (stereo not drawn)
inactive: Potency [1]
active: Potency [3] 11.8 µM | Potency [5] 23.5 µM | Potency [9] 20.9 µM

O=c1cc(-c2ccccc2)oc2cc(O)cc(O)c12
inactive: Potency [2] | viability [8] 139%
active: Potency [1] 16.6 µM

CCCCCCCCCCCC1=C(O)C(=O)C=C(O)C1=O
active: Potency [1] 0.469 µM | Potency [3] 29.6 µM | Potency [5] 0.372 µM

CC1CCC(C(=O)N(c2cc(C#CC(C)(C)C)sc2C(=O)O)C2CCC(O)CC2)CC1 (stereo not drawn)
inactive: Potency [1] | Potency [4]
active: Potency [6] 23.5 µM

N#CC(=C(N)Sc1ccccc1N)C(C#N)=C(N)Sc1ccccc1N
active: Potency [1] 10.5 µM | Potency [6] 0.662 µM | Potency [7] 20.9 µM | Potency [8] 1.32 µM | Potency [5] 14.8 µM | Potency [9] 9.35 µM

O=C(O)CCC1CCC(c2cc(F)ccc2F)(S(=O)(=O)c2ccc(Cl)cc2)CC1 (stereo not drawn)
active: Potency [1] 16.6 µM | Potency [6] 2.64 µM | Potency [7] 5.26 µM | Potency [4] 6.62 µM | Potency [9] 9.35 µM
inactive: Potency [3]

COCCCCC(=NOCCN)c1ccc(C(F)(F)F)cc1
inactive: Potency [1]
active: Potency [2] 3.72 µM | Potency [3] 23.5 µM | Potency [4] 16.6 µM

NC(CO)(CO)CCc1ccc(Sc2cccc(OCc3ccccc3)c2)cc1Cl
active: Potency [1] 10.5 µM | Potency [3] 20.9 µM | Potency [7] 6.62 µM | Potency [8] 26.4 µM | Potency [5] 20.9 µM

Cc1ccc(C(C)(O)c2nc3ccccc3s2)c(C)c1 (stereo not drawn)
inactive: Potency [1] | Potency [2] | viability [8] 94% | Potency [5] | Potency [9]

N#C[C@H]1C[C@H]2C[C@@H]2N1C(=O)[C@@H](N)C12CC3CC(CC(O)(C3)C1)C2
inactive: Potency [1] | Potency [2] | Potency [7] | viability [8] 119% | Potency [4] | Potency [9]

CC(C)C[C@H](CC(=O)O)C(=O)N[C@@H](Cc1c[nH]c2ccccc12)C(=O)N[C@@H](C)c1ccccc1
inactive: Potency [1] | Potency [2] | Potency [7] | Potency [5] | Potency [9]

Cc1ccc(/C=N/NC(=O)c2ccccc2Oc2ccccc2)o1
inactive: Potency [1]
active: Potency [3] 16.6 µM | Potency [9] 11.8 µM

Nc1ncnc2c1ncn2[C@@H]1O[C@H](CO)C[C@@H]1O
inactive: Potency [1] | Potency [6] | Potency [7] | Potency [5] | Potency [9]
active: Potency [8] 18.7 µM | Potency [4] 26.4 µM

O=c1cc(CN2CCOCC2)occ1OCCCCCSc1ccnc2cc(C(F)(F)F)ccc12
inactive: viability [8] 111%
active: Potency [1] 16.6 µM | Potency [6] 11.8 µM | Potency [3] 16.6 µM | Potency [5] 3.32 µM | Potency [9] 11.8 µM
